# Measured values from the supplement of paper PMC8728848.
# This is one part of a sample in which the strongest signals are shown more often than they occur.
# Legend:
# Assay in all cases: glycan array binding signal (z-score within array); higher = stronger binding
# Conditions in all cases: glycan notation: IUPAC condensed, linker removed
# [1] = target: Fuc(a1-2)Gal(b1-3)GlcNAc6S
# How it was run: (§1)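 From the Consortium for Functional Glycomics database, 3228 arrays were curated, keeping only those whose protein sequence was available. Binding is given as a within-array Z-score averaged across arrays sharing a protein sequence and across linkers. Negative Z-scores can be read as non-binding.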
# [2] = target: Fuc(a1-2)Gal(b1-3)[Fuc(a1-4)]GlcNAc
# How it was run: as §1
# [3] = target: Fuc(a1-2)Gal(b1-3)[Fuc(a1-4)]GlcNAc(b1-2)Man(a1-3)[Fuc(a1-2)Gal(b1-3)[Fuc(a1-4)]GlcNAc(b1-2)Man(a1-6)]Man(b1-4)GlcNAc(b1-4)[Fuc(a1-6)]GlcNAc(b1-4)[Fuc(a1-6)]GlcNAc
# How it was run: as §1
# [4] = target: Fuc(a1-2)Gal(b1-3)[Fuc(a1-4)]GlcNAc(b1-3)[Fuc(a1-3)[Gal(b1-4)]GlcNAc(b1-6)]Gal(b1-4)Glc
# How it was run: as §1
# [5] = target: Fuc(a1-2)Gal(b1-4)GlcNAc6S
# How it was run: as §1
# [6] = target: Fuc(a1-2)[GalNAc(a1-3)]Gal(b1-3)GlcNAc(b1-2)Man(a1-3)[Fuc(a1-2)[GalNAc(a1-3)]Gal(b1-3)GlcNAc(b1-2)Man(a1-6)]Man(b1-4)GlcNAc(b1-4)[Fuc(a1-6)]GlcNAc
# How it was run: as §1
# [7] = target: Fuc(a1-3)[Gal(b1-4)]Glc6S
# How it was run: as §1
# [8] = target: Fuc(a1-3)[Gal(b1-4)]GlcNAc(b1-3)Gal(b1-4)[Fuc(a1-3)]GlcNAc(b1-3)Gal(b1-4)[Fuc(a1-3)]GlcNAc
# How it was run: as §1
# [9] = target: Fuc(a1-3)[GalNAc(b1-4)]GlcNAc
# How it was run: as §1
# [10] = target: Gal(a1-3)Gal(b1-4)GlcNAc(b1-6)GalNAc
# How it was run: as §1
# [11] = target: Gal(a1-4)Gal(b1-4)GlcNAc(b1-3)Gal(b1-4)Glc
# How it was run: as §1
# [12] = target: Gal(b1-3)GalNAc(b1-3)Gal(a1-4)Gal(b1-4)Glc
# How it was run: as §1
# [13] = target: Gal(b1-3)GlcNAc(b1-2)Man(a1-3)[GlcNAc(b1-4)][Gal(b1-3)GlcNAc(b1-2)Man(a1-6)]Man(b1-4)GlcNAc(b1-4)GlcNAc
# How it was run: as §1
# [14] = target: Gal(b1-3)GlcNAc(b1-3)Gal(b1-4)GlcNAc
# How it was run: as §1
# [15] = target: Gal(b1-3)GlcNAc(b1-3)Gal(b1-4)GlcNAc(b1-2)Man(a1-3)[Gal(b1-3)GlcNAc(b1-3)Gal(b1-4)GlcNAc(b1-2)Man(a1-6)]Man(b1-4)GlcNAc(b1-4)GlcNAc
# How it was run: as §1
# [16] = target: Gal(b1-3)GlcNAc6S
# How it was run: as §1
# [17] = target: Gal(b1-4)GlcNAc(b1-2)Man(a1-6)Man(b1-4)GlcNAc(b1-4)GlcNAc
# How it was run: as §1
# [18] = target: Gal(b1-4)GlcNAc(b1-2)Man(a1-6)[Man(a1-3)]Man(b1-4)GlcNAc(b1-4)GlcNAc
# How it was run: as §1
# [19] = target: Gal(b1-4)GlcNAc(b1-3)Gal(b1-4)GlcNAc(b1-2)[Gal(b1-4)GlcNAc(b1-3)Gal(b1-4)GlcNAc(b1-6)]Man(a1-6)[Gal(b1-4)GlcNAc(b1-3)Gal(b1-4)GlcNAc(b1-2)Man(a1-3)]Man(b1-4)GlcNAc(b1-4)[Fuc(a1-6)]GlcNAc
# How it was run: as §1
# [20] = target: Gal(b1-4)GlcNAc(b1-3)Gal(b1-4)GlcNAc(b1-3)Gal(b1-4)GlcNAc(b1-2)Man(a1-3)[Gal(b1-4)GlcNAc(b1-3)Gal(b1-4)GlcNAc(b1-3)Gal(b1-4)GlcNAc(b1-2)Man(a1-6)]Man(b1-4)GlcNAc(b1-4)GlcNAc
# How it was run: as §1
# [21] = target: Gal(b1-4)GlcNAc(b1-3)Gal(b1-4)GlcNAc(b1-3)Gal(b1-4)GlcNAc(b1-3)Gal(b1-4)GlcNAc(b1-2)Man(a1-3)[Gal(b1-4)GlcNAc(b1-3)Gal(b1-4)GlcNAc(b1-3)Gal(b1-4)GlcNAc(b1-3)Gal(b1-4)GlcNAc(b1-2)Man(a1-6)]Man(b1-4)GlcNAc(b1-4)[Fuc(a1-6)]GlcNAc
# How it was run: as §1
# [22] = target: Gal(b1-4)GlcNAc(b1-3)Gal(b1-4)GlcNAc(b1-3)Gal(b1-4)GlcNAc(b1-3)Gal(b1-4)GlcNAc(b1-2)[Gal(b1-4)GlcNAc(b1-3)Gal(b1-4)GlcNAc(b1-3)Gal(b1-4)GlcNAc(b1-3)Gal(b1-4)GlcNAc(b1-6)]Man(a1-6)[Gal(b1-4)GlcNAc(b1-3)Gal(b1-4)GlcNAc(b1-3)Gal(b1-4)GlcNAc(b1-3)Gal(b1-4)GlcNAc(b1-2)Man(a1-3)]Man(b1-4)GlcNAc(b1-4)[Fuc(a1-6)]GlcNAc
# How it was run: as §1
# [23] = target: Gal(b1-4)GlcNAc(b1-3)Gal(b1-4)GlcNAc(b1-3)Gal(b1-4)GlcNAc(b1-3)Gal(b1-4)GlcNAc(b1-3)Gal(b1-4)GlcNAc(b1-2)Man(a1-3)[Gal(b1-4)GlcNAc(b1-3)Gal(b1-4)GlcNAc(b1-3)Gal(b1-4)GlcNAc(b1-3)Gal(b1-4)GlcNAc(b1-3)Gal(b1-4)GlcNAc(b1-2)Man(a1-6)]Man(b1-4)GlcNAc(b1-4)GlcNAc
# How it was run: as §1
# [24] = target: Gal6S(b1-4)Glc
# How it was run: as §1
# [25] = target: Gal6S(b1-4)GlcNAc
# How it was run: as §1
# [26] = target: GalNAc(a1-3)Gal
# How it was run: as §1
# [27] = target: GalNAc(a1-3)GalNAc
# How it was run: as §1
# [28] = target: GalNAc(b1-3)Gal(a1-4)Gal(b1-4)GlcNAc(b1-3)Gal(b1-4)Glc
# How it was run: as §1
# [29] = target: GalNAc(b1-6)GalNAc
# How it was run: as §1
# [30] = target: GlcNAc(a1-4)Gal(b1-4)GlcNAc(b1-3)Gal(b1-4)GlcNAc
# How it was run: as §1
# [31] = target: GlcNAc(a1-4)Gal(b1-4)GlcNAc(b1-3)Gal(b1-4)[Fuc(a1-3)]GlcNAc(b1-3)Gal(b1-4)[Fuc(a1-3)]GlcNAc
# How it was run: as §1
# [32] = target: GlcNAc(b1-2)[GlcNAc(b1-4)]Man(a1-3)[GlcNAc(b1-4)][GlcNAc(b1-2)[GlcNAc(b1-6)]Man(a1-6)]Man(b1-4)GlcNAc(b1-4)GlcNAc
# How it was run: as §1
# [33] = target: GlcNAc(b1-3)Gal(b1-4)GlcNAc(b1-3)Gal(b1-4)GlcNAc(b1-2)Man(a1-3)[GlcNAc(b1-3)Gal(b1-4)GlcNAc(b1-3)Gal(b1-4)GlcNAc(b1-2)Man(a1-6)]Man(b1-4)GlcNAc(b1-4)[Fuc(a1-6)]GlcNAc
# How it was run: as §1
# [34] = target: Man(a1-3)[Man(a1-6)]Man(a1-6)[Man(a1-3)]Man
# How it was run: as §1
# [35] = target: Neu5Ac(a2-3)Gal(b1-3)GalNAc6S
# How it was run: as §1
# [36] = target: Neu5Ac(a2-3)Gal(b1-3)[Neu5Ac(a2-6)]GlcNAc(b1-3)[Fuc(a1-3)[Gal(b1-4)]GlcNAc(b1-6)]Gal(b1-4)Glc
# How it was run: as §1
# [37] = target: Neu5Ac(a2-3)Gal(b1-4)GlcNAc(b1-2)[Neu5Ac(a2-3)Gal(b1-4)GlcNAc(b1-4)]Man(a1-3)[GlcNAc(b1-4)][Neu5Ac(a2-3)Gal(b1-4)GlcNAc(b1-4)Man(a1-6)]Man(b1-4)GlcNAc(b1-4)GlcNAc
# How it was run: as §1
# [38] = target: Neu5Ac(a2-3)Gal(b1-4)[Fuc(a1-3)]GlcNAc(b1-2)Man
# How it was run: as §1
# [39] = target: Neu5Ac(a2-6)Gal(b1-4)GlcNAc(b1-2)Man(a1-3)[Man(a1-6)]Man(b1-4)GlcNAc(b1-4)GlcNAc
# How it was run: as §1
# [40] = target: Neu5Ac(a2-6)Gal(b1-4)GlcNAc(b1-2)[Neu5Ac(a2-6)Gal(b1-4)GlcNAc(b1-4)]Man(a1-3)[GlcNAc(b1-4)][Neu5Ac(a2-6)Gal(b1-4)GlcNAc(b1-4)Man(a1-6)]Man(b1-4)GlcNAc(b1-4)GlcNAc
# How it was run: as §1
# [41] = target: Neu5Ac(a2-6)Gal(b1-4)GlcNAc(b1-6)[Gal(b1-3)]GalNAc
# How it was run: as §1
# [42] = target: Neu5Ac(a2-6)GalNAc(b1-4)GlcNAc
# How it was run: as §1
# [43] = target: Neu5Ac(a2-8)Neu5Ac(a2-8)Neu5Ac(a2-3)Gal(b1-4)Glc
# How it was run: as §1
# [44] = target: Neu5Gc(a2-6)GalNAc
# How it was run: as §1
binder,measurement,setting,value
"OS9-MRH (Homo sapiens), Q13438 (protein) IPELLSPMRDAPCLLKTKDWWTYEFCYGRHIQQYHMEDSEIKGEVLYLGYYQSAFDWDDETAKASKQHRLKRYHSQTYGNGSKCDLNGRPREAEVRFLCDEGAGISGDYIDRVDEPLSCSYVLTIRTPRLCPHPLLRPPPSAAPQAI",glycan array binding signal (z-score),[1],3.15
same,glycan array binding signal (z-score),[2],-1.22
same,glycan array binding signal (z-score),[3],0.415
same,glycan array binding signal (z-score),[4],0.3
same,glycan array binding signal (z-score),[5],2.76
same,glycan array binding signal (z-score),[6],0.172
same,glycan array binding signal (z-score),[7],-1.74
same,glycan array binding signal (z-score),[8],2.81
same,glycan array binding signal (z-score),[9],-0.024
same,glycan array binding signal (z-score),[10],0.493
same,glycan array binding signal (z-score),[11],-0.569
same,glycan array binding signal (z-score),[12],2.47
same,glycan array binding signal (z-score),[13],2.02
same,glycan array binding signal (z-score),[14],-0.137
same,glycan array binding signal (z-score),[15],2.4
same,glycan array binding signal (z-score),[16],-0.326
same,glycan array binding signal (z-score),[17],2.22
same,glycan array binding signal (z-score),[18],1.24
same,glycan array binding signal (z-score),[19],2.17
same,glycan array binding signal (z-score),[20],0.47
same,glycan array binding signal (z-score),[21],-0.755
same,glycan array binding signal (z-score),[22],1.51
same,glycan array binding signal (z-score),[23],2.42
same,glycan array binding signal (z-score),[24],-0.643
same,glycan array binding signal (z-score),[25],-0.312
same,glycan array binding signal (z-score),[26],2.81
same,glycan array binding signal (z-score),[27],3.57
same,glycan array binding signal (z-score),[28],-1.33
same,glycan array binding signal (z-score),[29],1.14
same,glycan array binding signal (z-score),[30],-0.159
same,glycan array binding signal (z-score),[31],1.12
same,glycan array binding signal (z-score),[32],-1.46
same,glycan array binding signal (z-score),[33],0.656
same,glycan array binding signal (z-score),[34],0.835
same,glycan array binding signal (z-score),[35],0.458
same,glycan array binding signal (z-score),[36],-0.321
same,glycan array binding signal (z-score),[37],0.322
same,glycan array binding signal (z-score),[38],-0.503
same,glycan array binding signal (z-score),[39],-0.807
same,glycan array binding signal (z-score),[40],-0.99
same,glycan array binding signal (z-score),[41],-0.081
same,glycan array binding signal (z-score),[42],5.26
same,glycan array binding signal (z-score),[43],0.1
same,glycan array binding signal (z-score),[44],1.14
